The test system of the assay is SYK. As to conditions: Compound Concentration (nM):1000.
For `Cl.O=C(Nc1ccc(Oc2ccc3[nH]c(NC(=O)c4ccccc4)nc3c2)cc1)Nc1cc(C(F)(F)F)ccc1F` [GW709042A], the “Percent Control” value was determined as 99%.
The figure for `COc1cccc(-n2ncc3c(N/N=C/c4ccncc4)ncnc32)c1` [GW784752X] is 79%; for `NS(=O)(=O)c1ccc(N/N=C2\C(=O)Nc3ccc(Cl)cc32)cc1` [GW280670X] it is 98%; for `O=C(Nc1n[nH]c2nc(-c3ccc(O)cc3)c(Br)cc12)C1CC1` [SB-725317] it is 100%.
To `CC1=C(C(=O)Nc2ccc3[nH]ncc3c2)C(c2ccc3ccccc3c2)CC(=O)N1` (centres unmarked) [GSK270822A] belongs 74%; to `Cc1cc(O)cc(C)c1/C=C/c1cncc(C(N)=O)c1` [GW435821X], 74%.
To `NS(=O)(=O)c1ccc(N/N=C2\C(=O)Nc3ccc(C(=O)NCc4ccncc4)cc32)cc1` [GW300657X] belongs 73%; to `C/C(Nc1ccc(S(N)(=O)=O)cc1)=C1/C(=O)Nc2ccccc21` [GW335962X], 94%.
As to `CC1=C(C(=O)Nc2ccc3[nH]ncc3c2)C(c2ccc(Cl)c(Cl)c2)CC(=O)N1` (centres unmarked) [GSK299115A], the “Percent Control” value stood at 99%.
With `CCS(=O)(=O)c1ccc(OC)c(Nc2ncc(-c3cccc(F)c3)o2)c1` [GW621970X], the “Percent Control” value is listed as 81%.
To `COc1ccccc1-c1cc(/C=C2\C(=O)Nc3ncc(Br)cc32)cc(Br)c1O` [GW442130X] belongs 100%; to `NS(=O)(=O)c1ccc(N/N=C2\C(=O)Nc3ccc(C(=O)NCCc4c[nH]cn4)cc32)cc1` [GW300660X], 100%; to `O=C1Nc2ccc(C(=O)c3ccco3)cc2C1=Cc1cc(Cl)c(O)c(Cl)c1` [GW406108X], 100%.
To `COc1cc(C)c(N(C)C(=O)CN(C)C)cc1Nc1nc(Nc2cccc(F)c2C(N)=O)c2cc[nH]c2n1` [GSK2219385] belongs 100%; to `NS(=O)(=O)c1ccc(N/N=C2\C(=O)Nc3ccc(-c4cnco4)cc32)cc1` [GW276655], 100%; to `COc1ccc2[nH]c3c4[nH]c5ccc(OC)cc5c4c4c(c3c2c1)C(=O)NC4=O` [GW296115X], 73%.
Turning to `COc1cc2ncnc(Nc3ccc4c(cnn4Cc4ccccc4)c3)c2cc1OC.Cl` [GW282449A], the “Percent Control” value was determined as 77%.
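Further: KINOMEscan scanMAX binding as percent activity remaining versus control; lower means stronger binding.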
